{
  "source": "ChEMBL document CHEMBL3988442",
  "about": "“University of Dundee, Small-Polar-MMV Screening Library” (2021)",
  "note": "The whole screen tested about 48,000 compounds, of which about 13,000 (27%) showed an effect of 50% or more. Some of the results follow.",
  "data": [
    {"tested_on": "Wolbachia pipientis", "assay": "Anti-Wolbachia Cell-Based Screen", "type": "functional", "parameters": "scale not given: in the data most compounds retested in dose-response had high values", "conditions": "5 µM", "units": {"Percent Effect": "%"}, "values": [
      {"smiles": "COC(=O)[C@@H]1Cc2ncn(C)c2CN1S(=O)(=O)c1ccc(C)cc1", "Percent Effect": -10.72},
      {"smiles": "COCCN1C[C@H]2CN(C(=O)NC(C)C)CCN2C1=O", "Percent Effect": -4.801},
      {"smiles": "CC(C)=CCC/C(C)=C/CN1CCN(C)C2(CCNC(=O)CC2)C1", "note": "(centres undefined)", "Percent Effect": 14.94},
      {"smiles": "CN(Cc1noc(C2CC2)n1)CC1CCN(CCO)CC1", "Percent Effect": 15.04},
      {"smiles": "O=C(NCC1CC1)[C@H]1C[C@@H]2CCN(CCc3ccccc3)C[C@H]2O1.O=C(O)C(F)(F)F", "Percent Effect": 16.57},
      {"smiles": "COc1cccc(CC(=O)N2Cc3nccn3CC(CN(C)C)C2)c1", "note": "(centres undefined)", "Percent Effect": 80.89},
      {"smiles": "COCCCNC(=O)C1CN(C(=O)c2cnccn2)C1", "Percent Effect": 10.57},
      {"smiles": "COCCC1CN(Cc2cn(CCC(N)=O)c3ccccc23)CCO1", "note": "(centres undefined)", "Percent Effect": -2.901},
      {"smiles": "CC(NC(=O)Cn1cc(C(N)=O)c(-c2ccccc2)n1)C1CC1", "note": "(centres undefined)", "Percent Effect": 6.248},
      {"smiles": "c1cc(-c2c[nH]c([C@@H]3COCCN3C3CCOCC3)n2)ccn1", "Percent Effect": -2.86},
      {"smiles": "COc1ccc(CN2CCO[C@H]3[C@H](OCc4ccncc4)CC[C@@H]32)cc1.O=C(O)C(F)(F)F.O=C(O)C(F)(F)F", "Percent Effect": 132.4},
      {"smiles": "CCC(CNC(=O)C1CCC1)(OC)c1ccccc1", "note": "(centres undefined)", "Percent Effect": -1.894},
      {"smiles": "O=C(O)[C@]12CCCN(Cc3cccnc3)[C@@H]1CCN(c1cnccn1)C2", "Percent Effect": -19.78},
      {"smiles": "CC(=O)N1CC[C@H](c2nnc(Cc3c[nH]c4ccccc34)o2)C1", "Percent Effect": -6.086},
      {"smiles": "Cc1ccc(CN2C[C@H]3C[C@H](C(=O)NCc4cccnc4)[C@@H](C2)O3)o1", "Percent Effect": -11.22},
      {"smiles": "CCc1ccccc1C(=O)N1CCN(S(C)(=O)=O)[C@@H](C)C1", "Percent Effect": 7.255},
      {"smiles": "Cc1cc(C(C)NC(=O)c2ccc(O)nc2)c(C)o1", "note": "(centres undefined)", "Percent Effect": 2.609},
      {"smiles": "Cc1cccnc1CN1CCN(C(=O)c2cc(Cl)c[nH]c2=O)CC1", "Percent Effect": -31.74},
      {"smiles": "COCCN1CCOCC12CCN(c1cnccn1)CC2.O=C(O)C(F)(F)F", "Percent Effect": 110.8},
      {"smiles": "Cc1cc(=O)n(CC(=O)NC(C)C)c(Nc2ccc(F)c(C)c2)n1", "Percent Effect": 119.3},
      {"smiles": "CCc1noc(C(C)N2CCN(Cc3noc(C)n3)CC2)n1", "note": "(centres undefined)", "Percent Effect": -22.55},
      {"smiles": "CCCSCC(=O)Nc1ncn(CC(=O)NCc2ccccc2)n1", "Percent Effect": 0.11},
      {"smiles": "CC(C)c1nsc(N2CCn3c(nnc3-c3ccccc3)C2)n1", "Percent Effect": -7.754},
      {"smiles": "CCOCCNC(=O)c1ccn(S(=O)(=O)c2ccc(C)cc2)c1", "Percent Effect": -5.067},
      {"smiles": "Cn1c(-c2ccccc2Cl)nc2cc(C(=O)NCC3(C)COC3)cnc21", "Percent Effect": 7.504},
      {"smiles": "COc1cnc(C2(O)CCN(C(=O)c3cccnc3)CC2)c(OC)n1", "Percent Effect": 2.765},
      {"smiles": "CCC(=O)Nc1cccc(OCC(=O)N(C)Cc2cc(COC)[nH]n2)c1", "Percent Effect": -13.78},
      {"smiles": "Cn1nnc2cc(C(=O)N3CCCC3Cc3ccccc3)ccc21", "note": "(centres undefined)", "Percent Effect": -4.659},
      {"smiles": "CS(=O)(=O)Cc1ccc(C(=O)NCC2Cc3ccccc3O2)cc1", "note": "(centres undefined)", "Percent Effect": -4.65},
      {"smiles": "CC(C)COC(C)C(=O)N1CCN(S(C)(=O)=O)CC1", "note": "(centres undefined)", "Percent Effect": -15.22},
      {"smiles": "CC(NC(=O)N(C)Cc1ccsc1)c1ccc2c(c1)CCC(=O)N2", "note": "(centres undefined)", "Percent Effect": -10.24},
      {"smiles": "CC1CCN(Cc2cnc(S(=O)(=O)CC3CC3)n2CC2CCCO2)CC1", "note": "(centres undefined)", "Percent Effect": 3.735},
      {"smiles": "CCCc1c(C(=O)N2CCN(Cc3ccccn3)CC2)cnn1C", "Percent Effect": 12.63},
      {"smiles": "N#Cc1ccccc1C(=O)N1C[C@@H](CN2CCCCCC2)[C@@H](CO)C1", "Percent Effect": -2.218},
      {"smiles": "COc1cc(-c2nccn2CCn2cccn2)cc2c1OCO2", "Percent Effect": -19.98},
      {"smiles": "c1cc(CN2CCC(Cc3noc(C4CC4)n3)CC2)c2c(c1)OCO2", "Percent Effect": 85.87},
      {"smiles": "CCc1nnc2n1CCN(C(=O)CN(CC)CC)C2", "Percent Effect": 97.7},
      {"smiles": "Cn1cnc(S(=O)(=O)NCCN2CCCCCC2=O)c1Cl", "Percent Effect": -2.808},
      {"smiles": "Cn1ccnc1CN1CC[C@@H]2[C@@H](CCC(=O)N2CCc2c[nH]cn2)C1", "Percent Effect": 16.03},
      {"smiles": "COCc1nnc(C(=O)N(C)Cc2cnc3ccccn23)o1", "Percent Effect": -16.21},
      {"smiles": "Cc1cc(F)ccc1N1CCCC(NC(=O)CCCn2ccnc2)C1", "note": "(centres undefined)", "Percent Effect": 114.8},
      {"smiles": "CCc1nc2n(n1)CC(NCc1cnc(-c3ccccc3)nc1)CC2", "note": "(centres undefined)", "Percent Effect": 109.3},
      {"smiles": "c1ncn(CCNC2CCCN(Cc3noc(C4CC4)n3)C2)n1", "note": "(centres undefined)", "Percent Effect": 10.95},
      {"smiles": "CCCc1cc(=O)[nH]c2nnc(SCC(=O)OC)n12", "Percent Effect": 10.3},
      {"smiles": "O=C(NCc1cccnc1)[C@@H]1C[C@@H]2CCN(c3ncc(F)cn3)C[C@@H]2O1.O=C(O)C(F)(F)F.O=C(O)C(F)(F)F", "Percent Effect": 11.34},
      {"smiles": "O=C(CCc1ccccc1)N1CCCCC1C1OCCO1", "note": "(centres undefined)", "Percent Effect": -4.281},
      {"smiles": "CC(C)NC(=O)COc1cccc(-c2nc(C(C)C)no2)c1", "Percent Effect": 105.1},
      {"smiles": "CNc1ncc(CN(C)C(=O)c2ccc(C3CCCO3)s2)cn1", "note": "(centres undefined)", "Percent Effect": -2.521},
      {"smiles": "Cc1cc(C(=O)N2CCc3ncnc(-c4cnn(C)c4)c3CC2)c(C)o1", "Percent Effect": 88.25},
      {"smiles": "CC(C)N1CCC(NC(=O)NCc2ccccc2)CC1", "Percent Effect": 1.205},
      {"smiles": "Cc1nn(C)c(C)c1CC(=O)NCc1cccnc1N1CCOCC1", "Percent Effect": 92.54},
      {"smiles": "Cc1n[nH]c(C2CN(C(=O)CCc3ccsc3)CCO2)n1", "note": "(centres undefined)", "Percent Effect": -9.569},
      {"smiles": "CCCN1CCCN(C(=O)C(CC)N2CCCC2=O)CC1", "note": "(centres undefined)", "Percent Effect": -5.426},
      {"smiles": "CC(C)(C)CCNC(=O)c1ccc(Cl)c(NS(C)(=O)=O)c1", "Percent Effect": -2.179},
      {"smiles": "COC(=O)CC1CCCCN1CC(=O)Nc1ccc(F)cc1Cl", "note": "(centres undefined)", "Percent Effect": 107.7},
      {"smiles": "Cc1cnn(CC2CCCN2CC(=O)N(C)CCC#N)c1", "note": "(centres undefined)", "Percent Effect": -15.64},
      {"smiles": "CN1C[C@@H](N)C[C@H]1C(=O)N1CCC(CCCc2ccccc2)CC1", "Percent Effect": 99.37},
      {"smiles": "Cc1cnccc1N1CCN(C(=O)C2CC3(CCNCC3)CN2)CC1", "note": "(centres undefined)", "Percent Effect": 31.13},
      {"smiles": "Cc1nc(C(C)(C)NCc2ncc(C(C)C)o2)sc1C", "Percent Effect": 0.4552},
      {"smiles": "Cc1nnsc1CN(C)C(=O)CCn1cnc2ccccc21", "Percent Effect": -11.62},
      {"smiles": "C1CC(NCc2nnc(C3CC3)o2)CN(Cc2noc(C3CC3)n2)C1", "note": "(centres undefined)", "Percent Effect": 132.9},
      {"smiles": "CC(=O)c1c(C)nn(CC(=O)Nc2ccc(F)cc2)c1C", "Percent Effect": 6.274},
      {"smiles": "CC(C)c1nnc(NC(=O)CN2C(=O)c3ccccc3NC2C(C)C)s1", "note": "(centres undefined)", "Percent Effect": 94.59},
      {"smiles": "Cc1cccc(C(C(=O)NCc2nc(-c3ncccn3)no2)N(C)C)c1", "note": "(centres undefined)", "Percent Effect": -6.766},
      {"smiles": "O=C(N1CCCC1)N1Cc2nccn2CC(COc2cccnc2)C1.O=C(O)C(F)(F)F", "note": "(centres undefined)", "Percent Effect": 96.45},
      {"smiles": "c1ccc(CCN2CCCC2c2ccnc(Nc3ncccn3)n2)cc1", "note": "(centres undefined)", "Percent Effect": 212.6},
      {"smiles": "c1ccc(OCC2CC3(CCN(Cc4ccncc4)CC3)CO2)nc1", "note": "(centres undefined)", "Percent Effect": 4.031},
      {"smiles": "CC(c1ccon1)N(C)C(=O)C1CCN(C(=O)C2CC2)CC1", "note": "(centres undefined)", "Percent Effect": 3.184},
      {"smiles": "CCn1cnnc1CNC(=O)N(C)Cc1ccc2c(c1)OCCO2", "Percent Effect": 2.42},
      {"smiles": "Cc1cc(N(C)C)nc(N2CCN(C(C)c3nc(C)no3)CC2)n1", "note": "(centres undefined)", "Percent Effect": 5.095},
      {"smiles": "CCC(Sc1ncc(CO)n1C)c1ccccc1", "note": "(centres undefined)", "Percent Effect": 5.427},
      {"smiles": "Oc1cc(CNCCCN2CCCC2)nc2ccc(F)cc12", "Percent Effect": 15.84},
      {"smiles": "O=C(NC1CC1)[C@H]1C[C@H]2OCC[C@H]2N(Cc2ccco2)C1", "Percent Effect": -4.068},
      {"smiles": "CCOC1CCC2(CCN(C(=O)c3csnn3)CC2)c2ccccc21", "note": "(centres undefined)", "Percent Effect": 117.6}
    ]}
  ]
}
